Source: PubChem BioAssay (NCI)
About 83,000 compounds went through this panel and 20% of them were active in at least one assay; those are over-represented in the sample as a whole.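 Treatment: one concentration, 48 hours, 96-well format. Scoring: percent growth, with anything below 10 considered active.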 Values without a mark were called inactive. Activity calls are given as the source filed them.

Key:
Assay in all cases: NCI-60 one-dose screen, 48 h (100 = growth as untreated, 0 = no growth, -100 = all killed)
NCI-H23 lung = conditions: 10 µM unless noted
NCI-H226 lung = conditions: 10 µM unless noted
NCI-H322M lung = conditions: 10 µM unless noted
HOP-62 NSCLC = conditions: 10 µM unless noted
NCI-H460 lung = conditions: 10 µM unless noted
786-0 renal = conditions: 10 µM unless noted
COLO 205 colon = conditions: 10 µM unless noted
DU-145 prostate = conditions: 10 µM unless noted
K-562 leukemia = conditions: 10 µM unless noted
MALME-3M melanoma = conditions: 10 µM unless noted
MDA-MB-231 breast = conditions: 10 µM unless noted
RXF 393 renal = conditions: 10 µM unless noted
SF-268 CNS = conditions: 10 µM unless noted
SF-295 CNS = conditions: 10 µM unless noted
SF-539 CNS = conditions: 10 µM unless noted
HOP-92 NSCLC = conditions: 10 µM
NCI-H522 lung = conditions: 10 µM
A549/ATCC NSCLC = conditions: 10 µM unless noted
UACC-257 melanoma = conditions: 10 µM unless noted
M14 melanoma = conditions: 10 µM unless noted

| Compound | growth (NCI-H23 lung) | growth (NCI-H226 lung) | growth (NCI-H322M lung) | growth (HOP-62 NSCLC) | growth (NCI-H460 lung) [%] | growth (786-0 renal) | growth (COLO 205 colon) | growth (DU-145 prostate) | growth (K-562 leukemia) | growth (MALME-3M melanoma) | growth (MDA-MB-231 breast) | growth (RXF 393 renal) | growth (SF-268 CNS) | growth (SF-295 CNS) | growth (SF-539 CNS) | growth (HOP-92 NSCLC) | growth (NCI-H522 lung) | growth (A549/ATCC NSCLC) | growth (UACC-257 melanoma) | growth (M14 melanoma) |
| --- | --- | --- | --- | --- | --- | --- | --- | --- | --- | --- | --- | --- | --- | --- | --- | --- | --- | --- | --- | --- |
| C[n+]1c2ccccc2c(Nc2ccc(NS(=O)(=O)CCCCN=C(N)N)cc2)c2ccc(N)cc21 | 26% | 41% | 71.4% | 32.2% | 10.9 | 44.1% | 50.4% | 23.7% | 41% | 32.6% | 93.9% | 71% | 39.7% | 5.07% (active) | 43% | – | – | – | – | – |
| N/C(=N\O)c1ccncc1 | 95.6% | 117% | 101% | 93.6% | – | 100% | 103% | 104% | 104% | 108% | 102% | 115% | 97.9% | 94.5% | 105% | 107% | 93.4% | 102% | 106% | 99.8% |
| CC(C)(C)c1cc(C[P+](c2ccc(Cl)cc2)(c2ccc(Cl)cc2)c2ccc(Cl)cc2)cc(C(C)(C)C)c1O | 86.5% | 90.6% | 86.1% | 98.9% | 94.9 | 99.1% | 50.4% | 108% | 32.4% | 37.4% | 102% | 68% | 99.1% | 91.9% | 105% | – | – | – | – | 106% |
| C=CCNC(=S)NNc1ccc([N+](=O)[O-])cn1 | 93.5% | 94.4% | 89.7% | 105% | – | 105% | 110% | 104% | 94.3% | 79.6% | 89.7% | 104% | 97.7% | 96.9% | 104% | 98.1% | 80.4% | 101% | 97.9% | – |
| CCCCN(CCCC)CCCNc1c2c(nc3ccc(Cl)cc13)CCCC2 | 82% | 100% | 95.4% | 86.6% | – | -69.6% (active) | 77.4% | 107% | 72.8% | 126% | 70.5% | 109% | 92.3% | 90.1% | 100% | 73.5% | 80.1% | 94.6% | 105% | 98% |
| O=C(NC1CCN(Cc2ccccc2)CC1)c1cc(-c2cccnc2)nc2ccc(Cl)cc12 | 67.9% | 84% | 91.6% | 101% | – | 78.7% | -37.3% (active) | 87.5% | 2.45% (active) | 74% | 58.8% | 82.1% | 100% | 67.6% | 63.9% | 56.5% | 90.4% | 56.3% | 83.2% | 77.9% |
| CCC(C)(CC)c1ccc(O)c(C)c1 | 98.9% | 98% | 94.4% | 101% | 105 | 94.8% | 105% | 114% | 114% | 99.8% | 106% | 108% | 109% | 105% | 100% | – | – | – | – | 99.7% |
| Cc1ccc(NCc2cn(-c3ccc(C(=O)O)cc3)nc2-c2ccc(C(=O)O)cc2)cc1 | 92.2% | 107% | 99.7% | 100% | – | 103% | 104% | 100% | 102% | 93.1% | 108% | 121% | 92.8% | 103% | 101% | 107% | 86.2% | 94.9% | 97.6% | 99.3% |
| COc1cc(/C=C/C(=O)/C=C(/C=C/c2ccc(OC(C)=O)c(OC)c2)OB(F)F)ccc1OC(C)=O | 61.5% | 87.1% | 99.6% | 103% | – | 80.7% | 71.2% | 64.5% | 15.2% | 51.7% | 80.8% | 14.7% | 81.2% | 86.7% | 56.8% | 62.5% | 16.8% | 82.7% | 63% | 34.1% |
| CCCCCCCCCc1cc[n+](CC(=O)c2ccc([N+](=O)[O-])cc2)cc1 | 14.2% | 31.8% | 71.6% | 27.2% | – | 31.9% | -76.9% (active) | 23.7% | -4.43% (active) | -34.9% (active) | -76.7% (active) | 32.5% | 29.6% | 9.4% (active) | -87.5% (active) | -45.2% (active) | -12.9% (active) | -23.7% (active) | 0.0548% (active) | -67.3% (active) |
| CNc1nc2ncn(C)c2c(=O)[nH]1 | 105% | 98.5% | 88.2% | 96.5% | 103 | 103% | 94.5% | 106% | 65.5% | 98.8% | 90.9% | 106% | 95.5% | 101% | 96.2% | – | – | – | – | 112% |
| OCCN1CCN(CC/C=C2/c3ccccc3Sc3ccc(C(F)(F)F)cc32)CC1 | 72.3% | 91% | 72.6% | 75.9% | 82.7 | 71.2% | 1.04% (active) | 82.7% | 6.74% (active) | 69% | 80.7% | 59.6% | 70.7% | 88.7% | 87.6% | – | – | – | – | 58.5% |
| OC(c1ccccc1)(c1ccccc1)C(F)(F)F | 97.4% | 112% | 116% | 102% | – | 106% | 107% | 109% | 99.7% | 122% | 101% | 120% | 82.8% | 107% | 101% | 95.7% | 84.6% | 99.1% | 104% | – |
| COc1ccc(Oc2[nH]n(C3=Nc4ccccc4Sc4ccccc43)c(=O)c2C#N)cc1 | 95.7% | 100% | 125% | 92.1% | – | 104% | 111% | 104% | 125% | 169% | 95.6% | 94.2% | 88.3% | 99.2% | 96.7% | 74.2% | 74.9% | 98.4% | 104% | 104% |
| Cc1ccc(CC(=O)O)c(C)c1 | 91.3% | 99.8% | 108% | 99.6% | – | 105% | 113% | 107% | 104% | 110% | 105% | 121% | 96.3% | 97.1% | 106% | 98.5% | 85% | 94.5% | 91.7% | 102% |
| CC(C)C(=O)c1ccc(Cl)s1 | 103% | 93.2% | 91.5% | 98.1% | 105 | 102% | 109% | 106% | 91.5% | 82.8% | 105% | 105% | 102% | 99.3% | 107% | – | – | – | – | 101% |
| COc1ccc(CNCCCN2C(=O)c3ccc4c5c(ccc(c35)C2=O)C(=O)N(CCCNCc2ccc(OC)c(OC)c2OC)C4=O)c(OC)c1OC | -74.8% (active) | -64.7% (active) | -60.5% (active) | -44.3% (active) | – | -78.8% (active) | -43.9% (active) | -96% (active) | -49.1% (active) | -78.5% (active) | -53.1% (active) | -91.9% (active) | -88.4% (active) | -76.8% (active) | -80.1% (active) | -43.5% (active) | -88.6% (active) | -89.4% (active) | -97.5% (active) | -60.6% (active) |
| CCN(CC)C(=O)C1(C)CCCC2(C)c3cc(OC(C)=O)ccc3CCC12 (stereo not drawn) | 84.3% | 75.8% | 83.5% | 94.9% | 90 | 92% | 92% | 99.9% | 58.6% | 86.4% | 103% | 92% | 86.5% | 85.1% | 89.2% | – | – | – | – | 112% |
